Experimental data as given in article PMC7819943, “Rice protein-binding microarrays: a tool to detect cis-acting elements near promoter regions in rice”.
In all, about 68,000 sequences were measured (“fluorescence intensity (a.u.)”: median about 9,100, highest 2% from about 16,000 on). Only a selection was taken, and the highest values are over-represented in it overall.

Each sequence was assayed against OsWRKY34 (Oryza sativa, UniProt Q0JBA9 1-250) (assay: protein-binding microarray (RPBM); PBS, 2% BSA, 51.3 ng/ul salmon testes DNA, 50 uM zinc acetate, 200 nM TF, 25 C, 1 h; high values mean tight binding). Details: protein: recombinant; tags: N-terminal polyhistidine and DsRed monomer fusion (pET32a); label: CyDye5-dUTP incorporated in the synthesized complementary strand; 3' TTTTT single-stranded linker to array surface; dsDNA, one strand shown.
Sequence of OsWRKY34 (Q0JBA9 entry or part of it): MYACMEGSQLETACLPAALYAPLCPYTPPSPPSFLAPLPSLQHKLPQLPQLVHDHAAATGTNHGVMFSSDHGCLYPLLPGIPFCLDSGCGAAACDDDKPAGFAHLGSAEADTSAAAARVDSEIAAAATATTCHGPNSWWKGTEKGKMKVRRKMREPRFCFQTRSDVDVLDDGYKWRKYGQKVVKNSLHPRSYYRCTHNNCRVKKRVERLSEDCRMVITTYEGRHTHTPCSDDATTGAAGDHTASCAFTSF
How it was run: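 Transcription factors, each fused N-terminally to a polyhistidine tag and DsRed, were expressed in E. coli BL21-CodonPlus and purified on Ni–NTA. A custom Agilent array was made double-stranded by primer extension with Cy5-dUTP and blocked with 2% BSA. It was incubated with 200 nM protein in PBS, 2% BSA, salmon testes DNA and 50 µM zinc acetate at 25 °C for 1 h, then washed. The binding signal is per-feature fluorescence intensity (arbitrary units) read on an Axon 4000B scanner.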
With “GGGTGGGGTGGGCCTGGGCTGATGCATGTTTGGCGCTTAGCGGAGTCACCTAGTGCAG” the binding signal was 21200 fluorescence intensity (a.u.). In the case of “GAAATGTTGGTGACGGTGGAGGATTTTGTTGTTTTAGTGTCGGAGTCACCTAGTGCAG”, the binding signal is reported as 9790 fluorescence intensity (a.u.). For “CGCTCACTCGTCTCCTCTCGGTTTCTTTCTCTCTCTCTCTCGGAGTCACCTAGTGCAG”, the binding signal was 8160 fluorescence intensity (a.u.). In the case of “CTTGGGTTGGGCGGGAACTTGGGGAGGAATTATGGACTATCGGAGTCACCTAGTGCAG”, the binding signal is reported as 16800 fluorescence intensity (a.u.). With “GCTAAATACCAGCGAAGCAGTCGCCCGCGCAAACGCGCGCCGGAGTCACCTAGTGCAG” the binding signal was 8220 fluorescence intensity (a.u.). In the case of “CTTCAACTTTCTCGTTTTCCGTCAGCACGCTTTCCAAACTCGGAGTCACCTAGTGCAG”, the binding signal is reported as 9080 fluorescence intensity (a.u.). “GCGTCGCCTGCCGCCTCCGCTTCCGCTCCACTCCGCTTCGCGGAGTCACCTAGTGCAG” was tested, and the binding signal was 12000 fluorescence intensity (a.u.). For “CTCCCTTCGTTTCGAAATGTTTGACGCCGTTGACTTTTTACGGAGTCACCTAGTGCAG”, the binding signal was 22800 fluorescence intensity (a.u.). For “GCTTGGTCCATACCTTGTTTTCCTATCATCCACTGTCAATCGGAGTCACCTAGTGCAG”, the binding signal was 9390 fluorescence intensity (a.u.). For “GCCCGCTGCTCTGCTCTCTCATCTTTTATCTCACTAAAATCGGAGTCACCTAGTGCAG”, the binding signal was 8960 fluorescence intensity (a.u.). With “AAAATTTTATTTTTCATGTGTGGCTTATTGTCCTTTTTTGCGGAGTCACCTAGTGCAG” the binding signal was 9470 fluorescence intensity (a.u.). With “GCTACATCAGCGGCGGAGGTGGAGGTGGAGGGGTAAGGTGCGGAGTCACCTAGTGCAG” the binding signal was 11600 fluorescence intensity (a.u.). For “ACAACGCATTTCCATTTCTACTCTGCCCCTGGTAAATTACCGGAGTCACCTAGTGCAG”, the binding signal was 12400 fluorescence intensity (a.u.). For “AGGGTTGTGATTGGTTGGGAAGAGAATGTTGGTAGATAAGCGGAGTCACCTAGTGCAG”, the binding signal was 9400 fluorescence intensity (a.u.). For “CCCTATCCATTAATTACTCGCTTCGTGGTCGGAATCCATGCGGAGTCACCTAGTGCAG”, the binding signal was 8200 fluorescence intensity (a.u.). For “ACTAAACTCTGCCTTCATCATATTCCCAGCTGGTAACTCTCGGAGTCACCTAGTGCAG”, the binding signal was 10300 fluorescence intensity (a.u.). In the case of “CACTAAGTCCGTTCCCATGCCCATTTCTCCCTGCATATTACGGAGTCACCTAGTGCAG”, the binding signal is reported as 9680 fluorescence intensity (a.u.). With “ATCTTATTAATTAATTCTTTGTGTTTCATATTATTCTAATCGGAGTCACCTAGTGCAG” the binding signal was 10300 fluorescence intensity (a.u.). With “CGGAGAAGTCCGGGCAGGCAAGGGGATGGGGATGGGGATGCGGAGTCACCTAGTGCAG” the binding signal was 12400 fluorescence intensity (a.u.). “AGTAGTCCTTCAAGCTCCAATCATATACCCCTGATACTAACGGAGTCACCTAGTGCAG” was tested, and the binding signal was 8300 fluorescence intensity (a.u.). In the case of “ACTGCCTTACCTGTTCATCTTCCAAACTGATTTGGTTTGTCGGAGTCACCTAGTGCAG”, the binding signal is reported as 9370 fluorescence intensity (a.u.). For “GTTTCCTGGTGGTCCAATATAATACCTAGATAAGGTGTATCGGAGTCACCTAGTGCAG”, the binding signal was 8510 fluorescence intensity (a.u.). In the case of “CGGAACCGCTCCTCGAGAAGCTCTCGAATTCCTCGTCGTCCGGAGTCACCTAGTGCAG”, the binding signal is reported as 9310 fluorescence intensity (a.u.). For “CATCAGTACAGGCCCAACTTAAAAATTGCTCGGCCCATTTCGGAGTCACCTAGTGCAG”, the binding signal was 8850 fluorescence intensity (a.u.). In the case of “CTTGGCTTGGTTTGGTTTGGTGTTTGATCACGCGGTGGTGCGGAGTCACCTAGTGCAG”, the binding signal is reported as 20800 fluorescence intensity (a.u.). In the case of “CTCGCCGCCGGCCTCCTCCACCACCACCGACGACTCCGACCGGAGTCACCTAGTGCAG”, the binding signal is reported as 8430 fluorescence intensity (a.u.). In the case of “TGGGTGGTGTTGGTTTTGCATGGTAGACGCGGGGTCCGATCGGAGTCACCTAGTGCAG”, the binding signal is reported as 18400 fluorescence intensity (a.u.). For “GGGGTATAATTTGTGTCTTAGCTGATAGAATGTGCAGTTGCGGAGTCACCTAGTGCAG”, the binding signal was 9980 fluorescence intensity (a.u.). For “TTAAAAAAAGTTGGGTAATTGTGGGGTTTGTTTTTTCTCCCGGAGTCACCTAGTGCAG”, the binding signal was 9490 fluorescence intensity (a.u.). In the case of “TTTAGTATATAAAAGATTATAGGGGAGGTTCATTACTTTCCGGAGTCACCTAGTGCAG”, the binding signal is reported as 8410 fluorescence intensity (a.u.). For “CTTCTGCTCTCTAGCTAGCCTTCTTCCTATTGGAAGCTTCCGGAGTCACCTAGTGCAG”, the binding signal was 9230 fluorescence intensity (a.u.). For “AACATTGATGAGAATTGAAATCATTTCGTTGCTCTAATCTCGGAGTCACCTAGTGCAG”, the binding signal was 8340 fluorescence intensity (a.u.). In the case of “CCCACCTCCACCTCCGCCGGCCGGTACGTTTATCCACTGACGGAGTCACCTAGTGCAG”, the binding signal is reported as 9030 fluorescence intensity (a.u.). With “GGTCTCAGGTTGTCACTTTTCTATCCAGATTTATCGTAGTCGGAGTCACCTAGTGCAG” the binding signal was 8110 fluorescence intensity (a.u.). With “GAGGGAGGGAGGGAGGGAGGGCGTGTAGCGTAGTTGGTGTCGGAGTCACCTAGTGCAG” the binding signal was 18800 fluorescence intensity (a.u.). “TCCGTAAATCCAACATGGCACTATTACCGCCGGCTTAAATCGGAGTCACCTAGTGCAG” was tested, and the binding signal was 56000 fluorescence intensity (a.u.). With “TTGACAATGGTTGGGGTGGTGGTGGTGTTCGCGGTGATGACGGAGTCACCTAGTGCAG” the binding signal was 31700 fluorescence intensity (a.u.). “GCGGGGTTGGAGGAGGAGGAGGTGGTGGTGGTGGTGGTGGCGGAGTCACCTAGTGCAG” was tested, and the binding signal was 15300 fluorescence intensity (a.u.). In the case of “TAGGCTGATGGGTCTTCATGCTTCGGTTCATCTTCGTCTCCGGAGTCACCTAGTGCAG”, the binding signal is reported as 10200 fluorescence intensity (a.u.). With “CTCGTCTGTTTTGTTTTCCCCTCCGACTCCGACTCCGATCCGGAGTCACCTAGTGCAG” the binding signal was 8180 fluorescence intensity (a.u.). In the case of “GAAGCTTCGGGAGTGGTGGTGGGTTGCGGCCGTGCGGCTCCGGAGTCACCTAGTGCAG”, the binding signal is reported as 10900 fluorescence intensity (a.u.). With “CTGCTCTTTCTTCTCTCTGCATTCCATTTCATTACTGCCTCGGAGTCACCTAGTGCAG” the binding signal was 11000 fluorescence intensity (a.u.).
